Screening data deposited in PubChem by National Center for Advancing Translational Sciences (NCATS).
BAZ2B inh = blocks human BAZ2B | Q9UIF8 | AlphaScreen BAZ2B-H3K14Ac peptide displacement | Potency, µM (highest dose often 114 µM), most hits filed as inhibitors | hit rate 4.4% among 360,000; also: nearly all actives have a fitted effect of over 60% in size
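BAZ2B (50 nM) with biotin-H3(5-23)K14Ac peptide (50 nM) in PBS pH 7.4, 0.01% Tween-20, preformed 30 min, then compound 30 min at room temperature; top concentration 110uM. AlphaScreen streptavidin donor/nickel chelate acceptor beads (10 ug/mL final), 20 min dark, signal read.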
G9a block = G9a (human) methyltransferase inhibition. Potency, µM (doses to about 102 µM), most hits filed as inhibitors. Q96KQ7. G9a H3K9 monomethylation, AlphaScreen, 2 h. hit rate 8.8% among 350,000; also: nearly all actives have a fitted effect of over 75% in size
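G9a (20 nM) was preincubated 15 min with compound, then reacted 2 h at room temperature with 500 nM biotin-H3K9 peptide and 20 µM SAM. Monomethyl-H3K9 detected by AlphaScreen using anti-H3K9me1 antibody.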
JMJD2A Tudor inh = inhibitors of human JMJD2A Tudor domain; O75164; AlphaScreen JMJD2A-Tudor / H3K4me3 peptide binding; Potency, µM (titrated, usually from 114 µM), usual class: inhibitors; hit rate 4.4% among 390,000; AID 504339; also: nearly all actives have a fitted effect of over 50% in size
GLS inhibitor = glutaminase GLS (human) inhibition | Potency, µM (highest dose often 45.5 µM), most hits filed as inhibitors | GLS enzymatic activity, qHTS titration | O94925 | hit rate 0.21% among 410,000
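Compounds were pin-transferred onto hKGA, after which L-glutamine (1 mM solution) and a detection mix of glutamate oxidase, HRP and Amplex Red were added. Initial and 30 min RT fluorescence reads were collected.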
HP1b binding inh = blocks HP1-beta chromodomain binding to methylated histone tails; Potency, µM (titrated, usually from 114 µM), hits mostly inhibitors; P83916; hit rate 0.56% among 390,000; AlphaScreen HP1-beta / biotin-H3K9me3 peptide binding; also: nearly all actives have a fitted effect of over 70% in size
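HP1-beta protein (50 nM final) preincubated 30 min at room temperature with biotinylated H3(1-18)K9me3 peptide (50 nM) in PBS pH 7.4, 0.01% Tween-20, then compound added for 30 min. AlphaScreen streptavidin donor/nickel chelate acceptor beads (10 ug/mL final), 30 min dark, luminescence read.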
Numbers stand for hits; – = inactive; ? = inconclusive; · = no result shown; [ ] = another dose, or the depositor's remark. Most compounds without a hit are left out; they make up all but 10% or so of the library. Calls follow the shape of the dose curve; as a rule, active = well fitted curve in the direction sought with a large enough effect; inconclusive = small, poorly fitted or top-dose-only effect, or another doubt; inactive = no such curve, though single readings can be large; an effect the other way counts as inactive or inconclusive.

SMILES	BAZ2B inh	G9a block	JMJD2A Tudor inh	GLS inhibitor	HP1b binding inh
CCC(CC)C(=O)Nc1nnc(S(=O)(=O)N2CCc3ccccc32)s1	?	7.1µM	–	–	–
COc1ccc(-c2csc(NC(=O)c3ccoc3C)n2)cc1	?	50µM	–	–	–
CCOc1cc(/C=N/NC(=O)c2ccc(-c3csc(Nc4ccc(C)cc4)n3)cc2)ccc1OCC(=O)O	25µM	45µM	?	?	–
CCN(Cc1ccncc1)C(=O)c1cc(COc2ccc(F)cc2Cl)on1	–	·	–	–	–
COc1ccc(C)c2sc(N(Cc3cccnc3)C(=O)CCc3ccccc3)nc12	–	?	–	–	–
Cc1ccc(OCC(=O)N(Cc2ccco2)Cc2ccco2)cc1	–	–	–	–	–
Cc1cccc(NC(=O)CN2C(=O)S/C(=C\c3cc(C)n(C)c3C)C2=O)c1	–	–	–	–	–
CC(/C=N/Nc1nc(C)cc(C)n1)=C\c1ccc(C(C)C)cc1	–	40µM	–	–	?
Cc1nnc(NC(=O)C23CC4CC(C)(CC(C)(C4)C2)C3)s1	·	·	–	–	–
Cc1[nH]n(-c2ccccc2)c(=O)c1C(c1ccccc1C(=O)O)c1c(C)[nH]n(-c2ccccc2)c1=O	–	?	–	–	–
CCOc1cc(CNCc2ccccn2)ccc1OCC(=O)NC1CCCCC1	79µM	–[12.7 µM]	56µM	–	–
CCN(CC)CCC=C(c1cccs1)c1cccs1	·	·	0.89µM	–	?
Cc1cc(C)cc(OCCCn2ccnc2)c1	?	·	–	–	–
CCOC(=O)N1CCN(/[N+]([O-])=N/Oc2ccc([N+](=O)[O-])cc2[N+](=O)[O-])CC1C (stereo unspecified)	·	·	–	·	–
COc1ccc(C(CNC(=O)c2ccccc2SC)N(C)C)cc1 (stereo unspecified)	–	7.9µM	–	–	–
COc1ccc(NC(=S)N2CCN(S(=O)(=O)c3ccc(C)cc3)CC2)cc1	?	·	–	–	–
Cc1c(NC(=O)c2cc(-c3ccc(Cl)cc3)on2)c(=O)n(-c2ccccc2)n1C	–	–	?	–	–
COC(=O)CN(C)C(=O)CC1C(=O)NCCN1CC(C)(C)C (stereo unspecified)	–	–	–	–	–
COc1ccc2c(c1)c1c(c(=O)n(-c3ccc(OC)c(OC)c3)c(=O)n1Cc1ccccc1F)n2C	–	?	–	–	–
CCn1c(CCNC(=O)c2cccs2)nnc1SCC(=O)c1ccc(OC)cc1	·	·	28µM	–	?
C#CCOCCOCCOCCNc1nc(N2CCN(C(=O)[C@H]([C@@H](C)CC)n3cc([C@@H](N)CO)nn3)CC2)nc(N2CCN(C(=O)[C@H](CCCCN)n3cc([C@@H](N)CC(C)C)nn3)CC2)n1	79.4µM	?	50.1µM	–	–
COc1ccc(-n2nnnc2C2CCN(S(=O)(=O)c3ccc(C)cc3)CC2)cc1	–	–	–	–	–
COc1ccc(N2CCN(C(=O)CCC(=O)c3cc(C)sc3C)CC2)cc1	?	50µM	?	–	–
O=C(O)c1ccccc1-c1ccccc1C(=O)NCc1ccco1	–	50.1µM	–	–	–
N=C1S/C(=C\c2ccco2)C(=O)N1c1ccc2c(c1)OCO2	56µM	45µM	?	?	–
SMILES	BAZ2B inh	G9a block	JMJD2A Tudor inh	GLS inhibitor	HP1b binding inh
CC(=C1C(=O)c2ccccc2C1=O)N1CCN(c2ccc(F)cc2)CC1	–	50µM	–	–	–
CCOC(=O)N1CCN(Cc2nc3cc(NC(=O)c4ccccc4OC)ccc3n2C(C)C)CC1	79µM	?	50µM	–	–
NNC(=O)c1ccc(COc2ccccc2)cc1	–	–	–	–	–
CC1CCCN(S(=O)(=O)c2ccc(S(=O)(=O)N3CCCC3)cc2)C1 (stereo unspecified)	–	–	–	–	–
O=C(NCc1ccccc1)/C(=C/c1ccco1)NC(=O)c1ccco1	–	35.5µM	–	–	–
Cc1cccc(N2C(=O)C(Cl)=C(Nc3c(C)n(C)n(-c4ccccc4)c3=O)C2=O)c1C	50.1µM	8.91µM	–	–	–
CC(N=C1NS(=O)(=O)c2ccccc21)C(=O)Nc1ccc(F)cc1Cl (stereo unspecified)	–	–[12.7 µM]	–	–	–
Cc1nc(SCCO)c([N+](=O)[O-])[nH]1	–	·	–	–	–
C#CCOCCOCCOCCNc1nc(N2CCOCC2)nc(N2CCN(C(=O)[C@H](Cc3cc4ccccc4[nH]3)n3cc([C@@H](N)CC(C)C)nn3)CC2)n1	–	?	?	–	–
CCn1c(SCC(=O)c2ccc(Cl)cc2)nnc1-c1ccoc1C	–	–	50.1µM	–	–
COc1ccc(C(NC(C)=O)c2cc(Cl)c3cccnc3c2O)cc1OC (stereo unspecified)	28µM	–	56µM	–	–
CN(C)c1ccc(-c2ccnc3c2CC(C)(C(=O)NCc2ccc(F)c(F)c2)O3)cc1 (stereo unspecified)	·	·	·	–	·
Clc1ccc(CN2CCN(c3ncccn3)CC2)cc1	?	·	13µM	–	–
